# Test results from PubChem BioAssay (EPA / NIEHS).
# The source made the active and inactive calls. Rule for the calls: active = hit-call score of the fitted dose curve at least 0.9, where 1 is the maximum; inactive = score below 0.9.
# Read-out: Collagen I, COL1A1 (gene 1277)
# Test: BSK_hDFCGF_CollagenI: BioMAP Diversity Plus: hDFCGF Assay for Collagen I Biomarker Activity (AID 2284250)
# Settings: primary human foreskin fibroblasts
# Procedure: BSK_hDFCGF is a cell-based, multiplexed-readout assay that uses foreskin fibroblast, a human skin primary cell, with measurements taken at 24 hours after chemical dosing in a 96-well plate.BSK_hDFCGF_CollagenI is an assay component measured in the BSK_hDFCGF assay. It measures Collagen I antibody related to regulation of gene protein expression using ELISA technology.Data from the assay component BSK_hDFCGF_CollagenI was analyzed at the endpoint, BSK_hDFCGF_CollagenI, in the positive analysis fitting direction relative to DMSO as the negative control and baseline of activity. Using a type of binding reporter, gain or loss-of-signal activity can be used to understand protein changes. To generalize the intended target to other relatable targets, this assay endpoint is annotated to the 'cell adhesion molecules' intended target family, where the subfamily is 'collagen'.
# The levels of cell surface (or secreted, indicated by the prefix "s") biomarker endpoints were measured by ELISA. Overt cytotoxicity to cells in confluent adherent cultures (all systems other than the BT system) was assessed by measuring total protein levels using sulforhodamine B (SRB) staining in parallel cultures at the time of biomarker measurements, indicated as SRB endpoints. For proliferation assays for adherent cell types, individual cell types are cultured at sub-confluence and relative cell numbers quantified by SRB staining at time points optimized for each system (48 h: 3C and CASM3C systems; 72 h: BT and HDF3CGF systems; 96 h: SAg system). SRB was performed by staining cells with 0.1% SRB after fixation with 10% TCA and reading wells at 560 nm.Viability and proliferation of PBMC (T cells) was quantified by Alamar Blue reduction for the SAg and BT systems. For PBMC viability (referred to as PBMC Cytotoxicity within the assay endpoint names), cells were plated (75,000/well in a 96-well plate) and then chemical samples added for 1 h before addition of activators, SEB and TSST-1 (20 ng/mL final concentration each). Cells were incubated for 90 h. Then, Alamar Blue (20 uL/well) (Invitrogen, Cat DAL1100) was added for 6 h, and the plates were read with a fluorescence microplate reader at 546/580 nm (excitation/emission). For PBMC proliferation, cells were plated and activated as above but incubated for only 16 h prior to addition of Alamar Blue. Plates were read after 6 h.
row,Compound,outcome
1,O=S(=O)(O)C(F)(F)C(F)(F)OC(F)(F)C(F)(F)F,inactive
2,CCCCN(CCO)CCO,inactive
3,OCC(F)(OC(F)(F)C(F)(OC(F)(F)C(F)(F)C(F)(F)F)C(F)(F)F)C(F)(F)F (stereo not drawn),inactive
4,CCn1cc(C(=O)O)c(=O)c2ccc(C)nc21,inactive
5,O=C(O)C(F)(F)C(F)(F)C(F)(F)C(F)(F)C(F)(F)C(F)(F)C(F)(F)C(F)F,inactive
6,CCCO[Si](OCCC)(OCCC)OCCC,inactive
7,O=C(O)C(F)(F)OC(F)(F)C(F)(F)OC(F)(F)C(F)(F)C(F)(F)C(F)(F)F,inactive
8,C=C(C)C(=O)OCCC(F)(F)C(F)(F)C(F)(F)C(F)(F)C(F)(F)C(F)(F)C(F)(F)C(F)(F)F,inactive
9,c1ccc(OCCOc2ccccc2)cc1,inactive
10,CC(C)CCCC(C)(C)O,inactive
11,CC(C)(CO)CO,inactive
12,C=C(F)C(=O)OC(C(F)(F)F)C(F)(F)F,inactive
13,CC(=O)c1ccc(C)cc1,inactive
